The list is not random: actives were taken first. Their share in the collection is about 1.6%.
KCNQ2 inh: rat KCNQ2 potassium channel inhibitors, primary screen, cell-based, CHO-K1, FluxOR thallium flux, B-score; Potassium voltage-gated channel subfamily KQT member 2 (Rattus norvegicus), O88943; 20 min; active compounds read low; B-score at 10 µM; 310,000 tested, 1.1% active; AID 2156, 2009;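 active means fluorescence ratio B-score at most minus 3 library SDs, with starting brightness B-score within 2 library SDs, cut at about -5.5 in these data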
KCNQ2 enhance: potentiators of rat KCNQ2 potassium channel | Potassium voltage-gated channel subfamily KQT member 2 (Rattus norvegicus), O88943 | 310,000 tested, 0.54% active | CHO-K1 KCNQ2, FluxOR thallium flux fluorescence; active compounds read high | B-score at 10 µM;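 active means fluorescence ratio B-score at least 3 SD of library B-scores, with initial fluorescence B-score within 3 of them, cut at about 5.3 in these data; same plate scores as AID 2156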;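 further: B-score of peak minus minimum over baseline fluorescence ratio after K+ and Tl+ stimulus; positive B-score means potentiation of KCNQ2 with more thallium influx and brighter signal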
KCNQ2 block conf: rat KCNQ2 potassium channel inhibitors, confirmation, cell-based, thallium flux | shares compounds with KCNQ2 inh | KCNQ2-expressing cells, inhibition; active compounds read low | activity change, negative = inhibition, % at 10 µM | 1,000 tested, 57% active
KCNQ1 spec: human KCNQ1 channel inhibition, counter-screen for KCNQ2 inhibitor project, cell-based, FluxOR thallium flux. 1,000 tested, 15% active. activity change, negative = inhibition, % at 10 µM. KCNQ1-expressing cells, FluxOR thallium flux fluorescence; active compounds read low. shares compounds with KCNQ2 inh;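 active means activity change at least 3 SD of negative controls below their mean in both duplicate wells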;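 further: CHO cells stably transfected with KCNQ1 and depolarized by potassium stimulus; peak minus minimum fluorescence over baseline after thallium addition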
CHO Tl ctr: thallium flux change in parental CHO cells, counter-screen for KCNQ2 inhibitor project. shares compounds with KCNQ2 inh. active compounds read low. activity change, % at 10 µM. 1,000 tested, 14% active. AID 493029, 2011
KCNQ2 inh confirm: rat KCNQ2 channel inhibitors, confirmation, cell-based, automated patch clamp, single concentration | AID 588531, 2011 | calls only at 10 µM | KCNQ2-expressing cells, automated patch clamp current | 550 tested, 49% active | shares compounds with KCNQ2 inh
Numbers stand for hits; . = inactive; / = no result given; + = active, no number. Unless noted, how the calls were made is not given here.

SMILES	KCNQ2 inh	KCNQ2 enhance	KCNQ2 block conf	KCNQ1 spec	CHO Tl ctr	others
CC(C)(C)N1CC(c2nc3ccccc3n2CCOc2ccccc2)CC1=O (stereo unspecified)	.	.	/	/	/
COc1cc2c(cc1OC)CN(CCC(=O)c1ccc(Br)cc1)CC2	-9.6	.	-45%	-43%	-36%	KCNQ2 inh confirm=.
Cc1nc(C)c(C(=O)O)c(-c2cccs2)c1C(=O)O	.	.	/	/	/
N#Cc1ccc(C(=O)Nc2ccc([N+](=O)[O-])cc2)c(F)c1	.	.	/	/	/
CCOC(=O)Cn1c2c(c(=N)c3ccccc31)CCC2	.	.	/	/	/
COc1ccc(C=Nc2ccc3[nH]ncc3c2)c(O)c1	.	/	/	/	/
Cc1cc(NC(=O)C(C)SCC(=O)N(C)CC(=O)Nc2ccccc2Br)no1 (stereo unspecified)	.	/	/	/	/
CC(=O)Nc1ccc(S(=O)(=O)N(C)CC(=O)OCC(=O)N2CCCCCC2)cc1	.	.	/	/	/
CC(C)(C)n1nnnc1C(c1ccc(C#N)cc1)N1CCCC2(CCCCC2)C1 (stereo unspecified)	-7.08	.	-37.0%	-38.0%	-37.0%	KCNQ2 inh confirm=.
CC(=O)NC1C(=O)Nc2c1cccc2C(F)(F)F (stereo unspecified)	.	.	/	/	/
CC(C)(C)OC(=O)NCCCCCc1nnc(SCc2cccc(F)c2)o1	.	/	/	/	/
COc1cc(C(=O)NCC(c2cccs2)N2CCc3ccccc32)cc(OC)c1OC (stereo unspecified)	-8.7	.	.	.	.
COc1ccc(N/N=C(\C=N\O)C(=O)c2ccc(OC)cc2)cc1	.	/	/	/	/
Cc1cccc(NCc2nc3ccccc3n2Cc2ccccc2)c1	-8.4	.	.	.	.
Cc1ccc(NC(=O)C(Nc2ccccc2)c2ccccc2)cc1 (stereo unspecified)	.	/	/	/	/
O=C(COc1ccccc1-c1ccccc1)N/N=C/c1cccc2ccccc12	-7.8	.	.	.	.
COC(=O)C1Cc2ccccc2CN1C(=O)CCl (stereo unspecified)	.	.	/	/	/
COc1ccc(C(=O)OC2CCN(c3ncc(C(F)(F)F)cc3Cl)CC2)cc1	-8.7	.	.	.	.
CC1CCCCN1CCNC(=O)c1ccc2c(=O)n(Cc3ccc(Cl)cc3)c(=S)[nH]c2c1 (stereo unspecified)	.	/	/	/	/
CCOC(=O)C(CCCOc1cccc(CC)c1)C(=O)OCC	.	/	/	/	/
COc1ccc(CNCC(O)(c2ccc(Cl)cc2)c2ccc(Cl)cc2)cc1	-7.71	.	.	.	.
O=CNc1ccc(S(=O)(=O)NCc2ccccc2)cc1	.	.	/	/	/
COc1ccc(S(=O)(=O)NCc2cc(-c3ccccc3Cl)no2)cc1	.	/	/	/	/
COc1cccc(NC(=O)C(NCC2CCCCC2)c2ccccc2)c1 (stereo unspecified)	-10	.	-28%	.	.	KCNQ2 inh confirm=+
CCn1cc(C2=NC(c3ccccc3)CO2)c2ccccc21 (stereo unspecified)	-5.7	.	/	/	/
SMILES	KCNQ2 inh	KCNQ2 enhance	KCNQ2 block conf	KCNQ1 spec	CHO Tl ctr	others
N#Cc1c(NCCCO)nc(-c2ccco2)c2c1CCCC2	.	.	/	/	/
CCc1ccc(OCCCC(=O)NCc2ccco2)cc1	.	.	/	/	/
CCN(CC)Cc1nc2c(c(=O)[nH]1)C(CC)(CC)Cc1ccccc1-2	.	/	/	/	/
CC(C)C(CCNC1CCN(C)CC1)c1ccc(Cl)cc1 (stereo unspecified)	.	/	/	/	/
O=C1CCC([N+](=O)[O-])C(c2ccc(Cl)cc2)N1 (stereo unspecified)	.	/	/	/	/
O=C(NC(Cc1ccccc1)C(=O)O)c1ccccc1 (stereo unspecified)	.	/	/	/	/
COc1ccc(S(=O)(=O)N2CCC(C(=O)NCCCc3ccccc3)CC2)cc1	.	/	/	/	/
Cc1ccc(NC(=O)CSc2nc(=O)n(CCN(C)C)c3c2CCCC3)cc1Cl	.	.	/	/	/
COc1cc2ccccc2cc1C(=O)Nc1nccs1	.	/	/	/	/
O=C(NCCn1cc(SCc2ccc(F)cc2)c2ccccc21)c1ccccc1F	-9.1	.	.	.	.
COC(=O)c1c(NC(C)=O)sc2c1CCCC2	.	/	/	/	/

Screening data deposited in PubChem BioAssay by Johns Hopkins Ion Channel Center.
